The values below are quoted from earlier work in PubChem BioAssay AID977611.

This data set in a line: PubChem AID 977611. To be noted: PDB protein-ligand complexes, literature Kd.

Among all 3,900 compounds or so, about 3,900 (100%) were called active. The limit is not given here; nearly all actives have Kd up to about 4200 µM. The set was probably picked from earlier hits. Some of the results follow. *1 amine or outer side, *2 acyl side, *3 side chain or, on linkers, in order; H or OH if unused. Where a SMILES comes first, the peptide text is derived from it. Square brackets hold non-standard residues; d marks the D form. Peptide text beside a SMILES is read from it. [ ]: non-standard residue; d: D form. The star is where a group is joined. Orn(CH(NH2)2) = NC(N)NCCC[C@H](N)C(=O)O; Lys(Me2) = CN(C)CCCC[C@H](N)C(=O)O; Suc = O=C(CCC(=O)[*:2])[*:1]; Bz = O=C(c1ccccc1)*

`C[C@H](NC(=O)[C@@H](NC(=O)CNC(=O)[C@@H]1CCCN1C(=O)[C@@H]1CCCN1C(=O)[C@H](C)NC(=O)[C@H](CCCCN)NC(=O)[C@@H](N)CCC(N)=O)[C@@H](C)O)C(=O)N[C@@H](CCCNC(N)N)C(=O)N[C@@H](CCCNC(N)N)C(=O)N[C@@H](CCCCN)C(=O)N[C@@H](CCCNC(N)N)C(=O)N[C@@H](CCCCN)C(=O)O` (H-QKAPPGTA[Orn(CH(NH2)2)][Orn(CH(NH2)2)]K[Orn(CH(NH2)2)]K-OH): under “protein: A. thaliana cpSRP43 Delta CD3, PDB entry 3ui2”, the Kd was 0.43 µM (active).

For the molecule `CC(C)[C@H](NC(=O)[C@@H]1CCCN1C(=O)[C@@H](N)Cc1ccc(O)cc1)C(=O)N[C@@H](CCCCN)C(=O)N[C@@H](CCCCN)C(=O)N[C@@H](CCCCN)C(=O)N[C@@H](C)C(=O)N[C@@H](CCCNC(N)N)C(=O)N[C@@H](CCCCN(C)C)C(=O)N[C@@H](CO)C(=O)N[C@@H](C)C(=O)NCC(=O)O` (H-YPVKKKA[Orn(CH(NH2)2)][Lys(Me2)]SAG-OH), under “protein: Human Chromobox Homolog 3 (CBX3), PDB entry 3tzd”, the Kd was 52 µM (active).

Take H-DPGEGPST-OH: the Kd (protein: Ubiquitin carboxyl-terminal hydrolase 7(USP7), PDB entry 1yy6) is 0.86 µM (active).

With `C[C@H](N)C(=O)N[C@@H](CCCNC(N)N)C(=O)N[C@H](C(=O)N[C@@H](CCCCN(C)C)C(=O)N[C@@H](CCC(N)=O)C(=O)N[C@H](C(=O)N[C@@H](C)C(=O)N[C@@H](CCCNC(N)N)C(=O)N[C@@H](CCCCN(C)C)C(=O)N[C@@H](CO)C(=O)N[C@H](C(=O)NCC(=O)NCC(=O)N[C@@H](CCCCN)C(=O)N[C@@H](C)C(=O)N1CCC[C@H]1C(=O)NCC(=O)NCC(=O)O)[C@@H](C)O)[C@@H](C)O)[C@@H](C)O`, for the setting “protein: heterochromatin protein 1 (HP1), PDB entry 1guw”, the Kd was 1.9 µM (active).

Consider `O=C1C=C(O)C(=O)C=C1O`, for which the Kd (protein: 5-chloro-2-hydroxyhydroquinone dehydrochlorinase (TftG), PDB entry 4lbp) was 11.4 µM (active).

As to `CNS(=O)(=O)Nc1nccc(Cc2c(C)c3ccc(Oc4ncccn4)cc3oc2=O)c1F`, where the note is “protein: Dual specificity mitogen-activated protein kinase kinase 1, Human MEK1 kinase, PDB entry 3wig”, the dissociation constant Kd was 0.0023 µM (active).

As to `CC(C)C[C@H](NC(=O)[C@@H](NC(=O)CNC(=O)c1ccccc1)C(C)C)C(=O)N[C@@H](CCCCNC(=O)CCC(=O)O)C(=O)N[C@@H](CCC(=O)O)C(=O)N[C@@H](Cc1ccc(O)cc1)C(=O)NCC(=O)N[C@H](C(=O)O)C(C)C` (Bz-GVLK(Suc)EYGV-OH), the Kd (protein: NAD-DEPENDENT PROTEIN DEACYLASE SIRTUIN-5, MITOCHONDRIAL zebrafish Sirtuin 5, PDB entry 4utn) was 0.71 µM (active).

`CC(C)C[C@H](NC(=O)[C@@H](NC(=O)CNC(=O)c1ccccc1)C(C)C)C(=O)N[C@@H](CCCCN)C(=O)N[C@@H](CCC(=O)O)C(=O)N[C@@H](Cc1ccc(O)cc1)C(=O)NCC(=O)N[C@H](C(=O)O)C(C)C` (Bz-GVLKEYGV-OH): the Kd runs as follows: (protein: NAD-DEPENDENT PROTEIN DEACYLASE SIRTUIN-5, MITOCHONDRIAL zebrafish Sirtuin 5, PDB entry 4utr) 0.7 µM (active); (protein: NAD-DEPENDENT PROTEIN DEACYLASE SIRTUIN-5, MITOCHONDRIAL zebrafish Sirtuin 5, PDB entry 4utv) 8.2 µM (active); (protein: NAD-DEPENDENT PROTEIN DEACYLASE SIRTUIN-5, MITOCHONDRIAL zebrafish Sirtuin 5, PDB entry 4utx) 5.78 µM (active); (protein: NAD-DEPENDENT PROTEIN DEACYLASE SIRTUIN-5, MITOCHONDRIAL zebrafish Sirtuin 5, PDB entry 4uu7) 0.83 µM (active); (protein: NAD-DEPENDENT PROTEIN DEACYLASE SIRTUIN-5, MITOCHONDRIAL zebrafish Sirtuin 5, PDB entry 4uu8) 0.29 µM (active); (protein: NAD-DEPENDENT PROTEIN DEACYLASE SIRTUIN-5, MITOCHONDRIAL zebrafish Sirtuin 5, PDB entry 4uua) 5.78 µM (active).

Usually Kd stands for the concentration at which binding is half-saturated.
